# PAFAH2 inh: PAFAH2 (human) inhibition; recombinant PAFAH2, FP-rhodamine activity probe, fluorescence polarization; inhibition, % at 3.39 µM; hit rate 0.99% among 340,000; AID 492956;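 active = inhibition above the mean over all tested compounds plus 3 SD, cut at about 30% in these data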;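 note: inhibitors block probe labeling of enzyme so polarization drops; 0% = enzyme with DMSO and 100% = wells lacking PAFAH2 protein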
# PAFAH1B3 FP inh: inhibitors of human PAFAH1B3; Q15102; recombinant PAFAH1B3, FP-rhodamine probe, fluorescence polarization; inhibition, % at 3.39 µM; hit rate 0.28% among 340,000; AID 492972;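 active = inhibition above the screen-wide average of all tested compounds plus 3 SD, cut at about 25% in these data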;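 note: 0% = enzyme with DMSO only and 100% = wells lacking PAFAH1B3 protein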
# Target sequence (Q15102 whole entry, looked up): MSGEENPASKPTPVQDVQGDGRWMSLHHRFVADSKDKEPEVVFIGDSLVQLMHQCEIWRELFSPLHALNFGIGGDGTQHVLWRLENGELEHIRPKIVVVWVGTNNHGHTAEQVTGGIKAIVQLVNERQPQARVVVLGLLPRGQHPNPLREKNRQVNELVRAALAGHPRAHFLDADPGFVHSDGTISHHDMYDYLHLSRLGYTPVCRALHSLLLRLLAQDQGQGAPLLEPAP
# PAFAH1B2 inh: inhibitors of human PAFAH1B2; hit rate 1.2% among 340,000; recombinant PAFAH1B2, FP-rhodamine activity probe, fluorescence polarization; AID 492953; inhibition, % at 3.39 µM;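 active = inhibition above the mean of all tested compounds plus 3 SD, cut at about 24% in these data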;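 note: 0% = enzyme with DMSO and 100% = wells lacking PAFAH1B2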
# Target sequence (P68402 whole entry, looked up): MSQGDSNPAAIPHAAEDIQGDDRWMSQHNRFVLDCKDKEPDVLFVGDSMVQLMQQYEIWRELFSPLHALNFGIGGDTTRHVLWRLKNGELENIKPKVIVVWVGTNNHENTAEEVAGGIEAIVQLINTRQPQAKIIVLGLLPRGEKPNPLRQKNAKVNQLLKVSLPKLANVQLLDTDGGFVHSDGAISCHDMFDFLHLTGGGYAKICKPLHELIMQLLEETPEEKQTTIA
# rCAG binder: binds r(CAG) RNA repeats; r(CAG) RNA repeat, TO-PRO-1 dye displacement fluorescence; inhibition, % at 3 µM; hit rate 1.3% among 370,000;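 active = inhibition above the plate cutoff, the mean of all test compounds on that plate plus 3 SD, cut at about 35% in these data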;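 note: 0% = DMSO alone and 100% = 100 µM mitoxantrone as full dye displacement; higher means more dye released from RNA so lower well fluorescence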
# EBNA-1 inhibitor: blocks EBNA-1 binding to DNA; inhibition, % at 14.8 µM; AID 1950; EBNA-1 DNA binding, fluorescence polarization; hit rate 0.34% among 300,000; in the data active = inhibition above about 28%
# ZTA counter: blocks Epstein-Barr virus ZTA, an EBNA-1 counter-screen; P03206; ZTA-DNA binding, fluorescence polarization; inhibition, % at 11 µM; hit rate 0.15% among 320,000; AID 2234; in the data active = inhibition above about 33%
# Target sequence (P03206 whole entry, looked up): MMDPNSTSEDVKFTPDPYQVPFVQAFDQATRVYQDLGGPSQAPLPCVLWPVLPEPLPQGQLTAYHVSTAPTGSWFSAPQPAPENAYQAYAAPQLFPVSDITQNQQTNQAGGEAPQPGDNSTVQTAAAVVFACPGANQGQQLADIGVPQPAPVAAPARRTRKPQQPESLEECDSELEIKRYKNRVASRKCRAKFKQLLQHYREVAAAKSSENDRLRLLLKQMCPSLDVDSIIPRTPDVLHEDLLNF
# rCAG bind conf: r(CAG) RNA repeat binding, confirmation; shares compounds with rCAG binder; TO-PRO-1 dye displacement fluorescence; inhibition, % at 3 µM; hit rate 70% among 4,300; AID 652065;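 active = inhibition above a per-plate cutoff, the mean inhibition of sample wells plus 3 SD, cut at about 35% in these data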;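 note: loss of TO-PRO-1 fluorescence as compound displaces dye from 1x1 AA loop RNA; 0% = DMSO only wells and 100% = 100 µM mitoxantrone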
# dCAG dye counter: counter-screen for rCAG RNA binders: DNA CAG dye complex inhibitors | inhibition, % at 3 µM | d(CAG) DNA oligo TO-PRO-1 dye displacement, fluorescence | hit rate 94% among 4,300 | shares compounds with rCAG binder;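 active = inhibition above its plate's cutoff, the mean test-well inhibition plus 3 SD, cut at about 4.8% in these data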;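 note: 0% = DNA dye mix with DMSO and 100% = 100 µM mitoxantrone; hits displace the dye from DNA and so lower well fluorescence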
# DNA CAG DR: counter-screen for rCAG binders: inhibitors of DNA CAG TO-PRO-1 complex; shares compounds with rCAG binder; DNA CAG/GTC duplex TO-PRO-1 dye displacement fluorescence; IC50, µM; hit rate 20% among 250; AID 686960; in the data active = IC50 below about 10 µM
# * = called active by the depositor; i = inactive; nt = not tested or not shown. An excerpt weighted towards active compounds, which were near 2.9% of everything screened.
SMILES,PAFAH2 inh,PAFAH1B3 FP inh,PAFAH1B2 inh,rCAG binder,EBNA-1 inhibitor,ZTA counter,rCAG bind conf,dCAG dye counter,others
COc1cc(/C=C2/C(C)=C(C#N)c3nc(N)c(C#N)c(C)c32)ccc1OCC(=O)O,nt,nt,nt,42.4*,4.6,-19.9,40.5*,17.3*,
CCCCc1ccc(S(=O)(=O)NC(=O)C2(C)CCN2C(=O)C/C=C/c2ccccc2)cc1 (stereo not drawn),nt,nt,nt,57.5*,nt,nt,54.9*,17.9*,
O=C(COc1cccc2ccccc12)Nc1ccc(Cl)cc1C(=O)O,-0.1,-0.2,-5.1,68.0*,0.6,7.8,66.2*,18.8*,
COCCN1C(=O)CCC1(C)c1nnnn1Cc1ccccc1 (stereo not drawn),nt,nt,nt,1.4,nt,nt,nt,nt,
O=C(N/N=C/c1ccc(O)c([N+](=O)[O-])c1)C1CC1(c1ccccc1)c1ccccc1 (stereo not drawn),18.4,5.4,-4.1,50.3*,-7.1,-2.5,50.3*,18.8*,
O=C(O)c1oc2ccccc2c1CSc1ccc(Cl)cc1,-1.0,3.5,29.3*,39.9*,-0.7,13.4,23.0,3.8,
O=C(Nc1cccc(-c2csc(Nc3ccc(Cl)cc3)n2)c1)c1ccccc1,-22.8,5.5,8.5,24.5,-7.8,-4.3,nt,nt,
O=C(O)c1cccc(NC(=O)c2cn(-c3ccccc3)nc2-c2cccc(Br)c2)c1,-9.3,-5.6,-7.0,86.5*,9.5,8.6,81.7*,50.0*,
CC1(C(=O)NS(=O)(=O)c2cccc(C#N)c2)CCN1C(=O)C1(c2ccccc2)CC1 (stereo not drawn),nt,nt,nt,2.8,nt,nt,nt,nt,
Cc1cccc(C)c1-n1cccc1/C=C1\SC(=S)N(c2cccc(C(=O)O)c2)C1=O,-11.6,-5.2,0.2,83.5*,-2.7,3.2,77.9*,41.0*,
CCOC(=O)/C(C#N)=C\c1ccc(O)c(OC)c1,8.7,-0.7,1.3,1.2,-3.6,-6.5,nt,nt,
CC(C)(C)C(=O)NC1=NN(c2c(Cl)cc(Cl)cc2Cl)C(=O)C1,-1.4,7.6,2.7,43.7*,-3.3,-0.8,4.6,3.6,
COCCNC(=O)c1cc2c(c(-c3cccc(-c4cc5ccccc5o4)c3)n1)[C@H](CCO)N(S(=O)C(C)(C)C)C2 (stereo partly drawn),nt,nt,nt,9.7,nt,nt,nt,nt,
CCOC(=O)c1ccccc1-c1csc(NS(=O)(=O)c2ccc(Cl)cc2)n1,1.7,15.3,17.2,75.9*,6.2,10.9,70.2*,32.5*,DNA CAG DR=i
COc1ccc(/C=C/C(=O)OCC(=O)Nc2ccc(S(N)(=O)=O)cc2)cc1OC,2.3,-1.4,5.2,9.0,-9.1,-1.6,nt,nt,
O=C(CSc1nc2ccccc2n1Cc1ccccc1)NN=C/C=C/c1ccccc1,nt,nt,nt,8.5,nt,nt,nt,nt,
CCn1nc(NS(=O)(=O)c2ccc([N+](=O)[O-])cc2)c2cc3ccc(C)cc3nc21,15.4,3.7,14.0,52.6*,7.5,5.3,36.7*,9.6*,
O=c1oc2ccccc2c(Nc2cc3ccccc3cc2O)c1[N+](=O)[O-],16.3,9.7,4.5,40.7*,1.0,3.0,56.4*,20.2*,
COC(=O)[C@H](CC(C)C)N(Cc1cn(CC2CCCCC2)nn1)S(=O)(=O)c1ccc(F)cc1Br,nt,nt,nt,3.8,nt,nt,nt,nt,
COc1ccc(C(=O)NC(=S)Nc2ccc(S(=O)(=O)Nc3cc(C)on3)cc2)cc1OC,-5.5,7.7,4.3,34.7*,5.5,5.5,36.3*,6.5*,
CCCN(CCC)S(=O)(=O)c1ccc(NS(C)(=O)=O)cc1,-6.5,1.8,4.2,1.0,-9.3,-13.0,nt,nt,
COc1ccccc1COc1ccc2c(C)c(CC(=O)O)c(=O)oc2c1C,0.1,13.4,1.1,37.0*,-6.8,12.2,39.4*,10.3*,
COc1cccc(OCCOc2ccc(/C=C3\C(=N)N4N=C(S(C)(=O)=O)SC4=NC3=O)cc2OC)c1,-12.0,2.9,0.9,51.5*,nt,nt,90.8*,75.0*,
O=C1c2ccccc2-c2ccc(C(=O)N3CCOCC3)cc21,8.4,-0.4,-1.5,-0.9,3.8,2.4,nt,nt,
N#Cc1c(-c2ccccc2)nc(SCc2cccc(Cl)c2)[nH]c1=O,-1.2,-0.7,4.0,82.0*,6.1,19.3,76.3*,42.8*,
SMILES,PAFAH2 inh,PAFAH1B3 FP inh,PAFAH1B2 inh,rCAG binder,EBNA-1 inhibitor,ZTA counter,rCAG bind conf,dCAG dye counter,others
CC(Oc1ccccc1)C(=O)Nc1nnc(C2CCCCC2)s1 (stereo not drawn),-1.4,-3.7,2.2,-4.2,-4.9,-3.8,nt,nt,
Cc1nn(-c2ccccc2)c(Cl)c1/C=N/NS(=O)(=O)c1ccc(Br)cc1,7.0,8.3,7.7,48.3*,4.5,6.8,42.0*,11.0*,
Nc1c(C(=O)N2CCN(CCc3ccccc3)CC2)cnn1-c1ccccc1,nt,nt,nt,5.6,nt,nt,nt,nt,
CC(=O)NS(=O)(=O)c1ccc(NC(=O)c2ccc3c(c2)C(=O)N(CCC(C)C)C3=O)cc1,-17.6,-9.2,-8.6,57.7*,6.2,7.6,58.9*,18.8*,
CCOC(=O)c1c(CC(C)C)csc1NC(=O)c1ccccc1C(=O)O,6.9,-1.2,22.6,47.1*,0.8,12.2,44.8*,12.1*,
CCC(Sc1nc2ccsc2c(=O)n1Cc1ccc(C(=O)O)cc1)C(=O)Nc1cccc(OC)c1 (stereo not drawn),nt,nt,nt,45.6*,nt,nt,36.3*,10.7*,
O=C(N[C@@H](Cc1cccnc1)C(=O)N1CCC[C@H]1C(=O)NCCc1ccccc1Cl)c1ccc(Cl)cc1Cl,nt,nt,nt,-0.5,nt,nt,nt,nt,
COC(=O)/C=C1\OCc2cc(OCc3ccccc3)ccc21,nt,nt,nt,0.3,nt,nt,nt,nt,
Cc1cccc(Nc2nnc(SC/C(O)=C(\C#N)c3nc4ccccc4[nH]3)s2)c1C,10.9,8.5,21.4,25.9,0.4,-2.1,nt,nt,
O=C(O)c1ccc(C#Cc2cccc(F)c2)cn1,nt,nt,nt,3.9,nt,nt,nt,nt,
CCOC(=O)C1(CCCc2ccccc2)CCN(C(=O)CCC2=NNC(=O)CC2)CC1,5.3,6.5,7.3,-8.2,-3.1,13.8,nt,nt,
COc1ccc(S(=O)(=O)N2CCCCC2)cc1NS(=O)(=O)c1ccccc1F,7.2,11.3,6.4,11.1,-5.4,3.6,nt,nt,
C=CCN(CC#Cc1ccc(C)cc1)Cc1ccc(OC)cc1OC,nt,nt,nt,3.5,nt,nt,nt,nt,
COc1ccc(C(=O)OCn2nnc3ccccc3c2=O)cc1[N+](=O)[O-],15.1,5.2,4.3,4.4,-1.9,-2.1,nt,nt,
C[C@@H]1COC(=O)[C@H](Cc2ccc(F)cc2)CC/C=C/C[C@@H](CC(=O)N[C@@H](CO)Cc2ccccc2)C(=O)N1,-0.4,1.6,10.8,-7.0,nt,nt,nt,nt,

# Screening results deposited in PubChem BioAssay by The Scripps Research Institute Molecular Screening Center.
